This is a sample that favours compounds with a hit; in the whole collection about 21% have one here.
Cycloheximide cs: Cycloheximide Counterscreen for Small Molecule Inhibitors of Shiga Toxin | max response, % | cell reporter, cycloheximide protein synthesis inhibition counterscreen | hit rate 12% among 300,000; in the data active means max response mostly above about 13%, no sharp cut-off; inactive means mostly below about 14%; further: read at 38.3 µM for the half of the compounds with a filed dose; 0% is about no effect
NS1 function inh: qHTS Assay for Inhibitors of Influenza NS1 Protein Function; hit rate 0.4% among 270,000; Potency, µM (series often up to 46.1 µM), without a hit: at the highest dose activity, positive = more growth; calls by dose curve; further: potency means the concentration at half of the fitted maximal effect; actives are rising curves; nearly all actives have a fitted effect of over 50% in size
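Recovery from NS1-induced slow growth read by OD600 in budding yeast switched to galactose assay medium (pH 6.0, -URA) at 1:100 dilution. Compound 23 nl per well; the matching strain lacking NS1 serves as control.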
Pf growth 96h: Primary qHTS for delayed death inhibitors of the malarial parasite plastid, 96 hour incubation; P. falciparum luciferase reporter growth, 96 h; Potency, µM (highest dose often 28.7 µM), inactives show at the highest dose activity change, negative = inhibition, usual class: inhibitors; hit rate 6.9% among 320,000; AID 504834, 2011; further: potency means the concentration at half of the fitted maximal effect; on the % scale 0 is the no-effect control and ±100 the full control effect
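Parasite growth measured via integrated firefly luciferase reporter in P. falciparum. Infected erythrocytes at 2% hematocrit, 0.05% parasitemia final were treated 96 hours at 37 C under 5% CO2, and luminescence was read.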
Sm TGR block: qHTS Assay for the Inhibitors of Schistosoma Mansoni Peroxiredoxins; AID 485364, 2010; purified TGR, DTNB reduction, TNB absorbance 405 nm; Potency, µM (top dose mostly 114 µM), for inactives: top-dose activity change, negative = inhibition, usual class: inhibitors; Schistosoma mansoni thioredoxin glutathione reductase (TGR), Q962Y6; hit rate 3% among 360,000; further: potency means the concentration at half of the fitted maximal effect; on the % scale 0 is the no-effect control and ±100 the full control effect; nearly all actives have a fitted effect of over 60% in size
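TGR 20 nM + NADPH 100 uM (dispensed conc.), cpd preinc 15 min RT; start with NADPH (500 uM addition) then DTNB (15 mM addition). Kinetic TNB absorbance, 405 nm filter. Four-parameter Hill fit across titration.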
Shiga inhibitor: A qHTS for Small Molecule Inhibitors of Shiga Toxin; Vero cells, Shiga toxin protein synthesis inhibition reporter; inhibition, % at 38.7 µM; hit rate 9.2% among 290,000; in the data active means inhibition mostly above about 28%, no sharp cut-off; inactive means mostly below about 43%; further: 0% is about no effect
Pf growth 48h: Primary qHTS for delayed death inhibitors of the malarial parasite plastid, 48 hour incubation; P. falciparum luciferase growth in erythrocytes, 48 h; Potency, µM (highest dose often 28.7 µM), inactives show at the top dose activity change, negative = inhibition, hits mostly inhibitors; hit rate 5.9% among 310,000; further: potency means the concentration at half of the fitted maximal effect; on the % scale 0 is the no-effect control and ±100 the full control effect
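Here the parasites carry a stable luciferase gene and grow inside erythrocytes in Albumax-based RPMI medium with compound for one erythrocytic cycle. Activity is scored as loss of luminescent signal.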
* = called active by the depositor; ? = inconclusive; . = no result shown; + = active, no number; [ ] = another dose, or the depositor's remark. Unless noted, the call rests on the fitted dose curve; in most records, active means well fitted curve in the direction sought with a large enough effect; inconclusive means small, poorly fitted or top-dose-only effect, or another doubt; inactive means no such curve, though single readings can be large; an effect the other way counts as inactive or inconclusive.

SMILES	Cycloheximide cs	NS1 function inh	Pf growth 96h	Sm TGR block	Shiga inhibitor	Pf growth 48h
Cc1cccc(C(=O)Nc2cccc(-c3cnc4ccccc4n3)c2)c1	12.4	4.2%	?	-17.6%	59.4	?
COc1cc2nc(SCC(=O)Nc3cccc(C)c3)n3nc(CCn4c(C)nc5ccccc54)nc3c2cc1OC	.	.	.	-1.5%	.	.
COc1cccc(NC(=O)Nc2ccc3c(c2)CCC3)c1	38.6*	-3.5%	?	-5.0%	74.5*	71.5%
CCCCOCCCNc1ncnc2c1[nH]c1ccccc12	-2.5	-21.9%	.	0.7%	-6.4	7.38µM*
O=C(CS(=O)(=O)c1cccc2nsnc12)N1CCN(c2ccc(F)cc2)CC1	.	.	.	-9.8%	.	.
CN(C)c1ncc(C(=O)NCc2ccccc2Cl)cn1	.	.	.	-2.4%	.	.
COc1cc(/C=C/C(=O)OCC(=O)NC(=O)NC(C)C)cc(S(=O)(=O)N2CCc3ccccc32)c1OC	8.6	-42.3%	-23.0%	10.7%	-2.3	-17.6%
Cc1cc(C)nc(NC(=O)c2cccs2)n1	11.6	-63.1%	87.6%	-0.4%	33.6	29.9%
CCn1c(N2CCN(Cc3ccc([N+](=O)[O-])cc3)CC2)nc2ccccc21	-3.0	-48.1%	13.1µM*	-6.4%	1.7	?
COc1cc(/C=C/C(=O)Nc2cccnc2)cc(OC)c1OC	-1.0	-18.1%	9.28µM*	0.6%	13.4	-15.6%
CN(C)c1ccc(CN(C(=O)c2cc3ccccc3oc2=O)C2CCS(=O)(=O)C2)cc1 (stereo not drawn)	47.5*	-4.3%	?	-4.6%	62.5*	-16.0%
CC1(C)[C@@H]2CC[C@@]1(CS(=O)(=O)Nc1ccccc1)C(=O)C2	.	1.1%	.	.	.	.
CCCCNc1nc2ccccc2[nH]1	21.8*	1.6%	.	-3.6%	33.7	?
CCC(C(=O)N1CCN(S(=O)(=O)c2ccc(F)cc2)CC1)c1ccccc1 (stereo not drawn)	.	.	?	1.9%	.	?
COc1ccccc1-c1noc(-c2ccc(NCC3CCCO3)c([N+](=O)[O-])c2)n1 (stereo not drawn)	.	.	.	-0.3%	.	.
O=S(=O)(Nc1ccc(-c2nc3cccnc3s2)cc1)c1cc(F)ccc1F	36.7*	9.7%	51.5%	-4.5%	67.3*	40.6%
COc1ccc(S(=O)(=O)N[C@@H](CSCc2ccccc2)C(=O)O)cc1	-2.8	7.0%	-9.1%	39.8µM*	20.6	-2.8%
O=C(N/N=C\c1ccc2c(c1)OCO2)c1ccco1	28.5*	-11.9%	-8.0%	1.7%	59.3*	196.0%
Cc1ccc(C(=O)c2c[nH]cc2-c2ccccc2)cc1	17.0*	-17.1%	37.8%	2.2%	-32.2	12.1%
Cc1noc(/C=C/Nc2ccc(F)cc2F)c1[N+](=O)[O-]	53.1*	.	399.0%	-31.4%	141.0*	340.3%
Cc1ccccc1C1c2[nH]c3ccccc3c2C[C@H]2C(=O)N(c3ccccc3C(=O)NCCCN3CCOCC3)C(=O)N12 (stereo partly drawn)	-1.8	-3.2%	11.7µM*	-2.6%	-1.3	?
CC(C)CC(NC(N)=O)C(=O)NCc1ccccc1Cl (stereo not drawn)	35.5*	.	34.4%	4.9%	35.8	32.1%
Cc1ccc(-c2c(CN3CCN(c4cc(C)ccc4C)CC3)csc2C)cc1	.	.	.	-3.6%	.	.
Cc1ccc(S(=O)(=O)Nc2cccc(-c3ccc(N4CCCCCC4)nn3)c2)cc1C	39.3*	4.0%	13.1µM*	-28.2%	114.8*	22.0%
COC(CNC(=O)c1ccc2c3c(onc13)-c1ccccc1C2=O)OC	34.6*	-3.2%	7.8%	12.6µM*	75.5*	41.8%
SMILES	Cycloheximide cs	NS1 function inh	Pf growth 96h	Sm TGR block	Shiga inhibitor	Pf growth 48h
Cc1ccc(NC(=O)Nc2ccc(Cl)cc2)c(Br)c1	28.2*	15.6%	0.0%	6.2%	+	36.7%
COc1ccc(CCNC(=O)c2cccn2C)cc1	6.8	5.3%	?	6.9%	-14.7	?
CCOc1ccc(N2CC(C(=O)Nc3ccc(F)cc3F)CC2=O)cc1 (stereo not drawn)	-0.3	4.2%	9.28µM*	2.1%	-3.1	-9.4%
O=C(/C(=C/O)N=Nc1ccccc1)c1ccncc1	-3.8	-38.4%	?	-19.2%	-2.3	.
CCOc1ccc(N(C)S(=O)(=O)c2ccc(C)c(C(=O)Nc3nnc(C4CC4)s3)c2)cc1	.	.	?	-2.9%	.	4.15µM*
COc1ccc(C2C(C(=O)N3CCC(C(N)=O)CC3)CC(=O)N2c2ccc(OC)cc2)cc1 (stereo not drawn)	6.1	.	5.22µM*	-2.7%	-3.6	?
CCC(C)(C)NC(=O)CCCSc1nc2ccccc2s1	60.6*	.	98.3%	2.3%	118.1*	279.7%
COc1cc([N+](=O)[O-])cc2sc(NC(=O)C(C)(C)C)nc12	8.4	2.1%	-0.8%	.	-2.9	-0.7%
Cc1c(/C=N\NC(=O)c2cccc(F)c2)cnn1C	44.8*	0.6%	7.2%	-1.0%	92.1*	25.4%
CC(NC(=O)c1ccc(CS(=O)(=O)c2cccc(C(F)(F)F)c2)o1)c1ccc2c(c1)OCCO2 (stereo not drawn)	-3.1	4.4%	-19.8%	7.5%	-7.3	.
CCc1ccccc1NC(=S)NC1CC2CCCC(C1)N2Cc1cccs1 (stereo not drawn)	-3.4	-2.0%	1.47µM*	-18.6%	2.1	8.28µM*
CN1C(=O)c2ccccc2Sc2ccc(C(=O)O)cc21	9.4	-1.3%	52.6%	-8.6%	-3.0	20.3%
COc1ccc(OCC(NS(=O)(=O)c2ccc(-n3cnnn3)cc2)C(C)C)cc1 (stereo not drawn)	11.5	-10.8%	70.4%	2.5%	-7.7	?
CC(C)CCNC(=O)NC(=O)CSc1nnc(-c2ccccc2Br)o1	-2.7	-45.3%	-4.0%	-24.2%	-16.3	.
COc1ccc2nc(C)cc(NCCN3CCOCC3)c2c1	-3.1	1.5%	?	5.9%	-18.4	?
COc1ccc(NC(=O)CSC2=Nc3ccccc3C3=NC(CC(=O)NCc4ccco4)C(=O)N23)cc1 (stereo not drawn)	.	.	.	-12.5%	.	.
CC1CCCCC1Nc1ncnc2sccc12 (stereo not drawn)	-1.5	-24.3%	-1.2%	-9.2%	-2.5	-9.9%
COc1ccc(OCCSc2nnc3sc4ccccc4n23)cc1	59.7*	-81.7%	.	-1.8%	66.9	?
CCC(C)/C=C/C1=CC2=C(Cl)C(=O)C3(C)OC(=O)C(C(=O)C(C)C(C)O)C3C2=CO1 (stereo not drawn)	-1.4	2.6%	67.7%	50.1µM*	-7.8	-3.1%
CN(Cc1ccccc1)C(=O)CCn1c(=O)oc2ccccc21	11.5	-3.1%	-28.0%	?	3.4	.
COc1ccc(N2C(=O)CC(NNC(=O)c3ccc(Br)s3)C2=O)cc1 (stereo not drawn)	1.4	6.9%	-32.6%[5.75 µM]	9.1%	7.8	10.5%
O=C(O)c1ccc2c(c1)C(=O)/C(=C/c1ccccc1)C2=O	-3.5	18.2%	-27.4%	-10.4%	-4.7	-13.6%

High-throughput results as filed in PubChem.
